Drawing on PubChem BioAssay AID1053119 (Broad Institute, 2014), this text covers outcome for 75 molecules.

Entries with a potency or affinity are not part of this list. Inconclusive results are not listed. Active and inactive are the calls of the source.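 The calls were made as follows: active = signal loss from cell killing with fitted potency at or below twice the top valid dose; inconclusive = flat drop of 30 to 70%, or unreliable curve fit; inactive = opposite direction, flat within 30%, or weaker potency.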

The assay in a line: A549 cell cytotoxicity, dose response, cytotoxicity control, cherry-picks, 26 µM top dose (AID 1053119). To be noted: A549 viability, CellTiter-Glo ATP luminescence, 72 h; series mostly up to 26 µM. For orientation: ATP-based viability assays read luminescence as a measure of living cells.

Turning to `O=C(OCC(O)C(O)COC(=O)c1ccccc1)c1ccccc1` (stereo not given), the molecule was classed as inactive.

In the case of `N#C[C@@H]1[C@H](c2ccccc2C2=CCCCC2)[C@@H](CO)N1S(=O)(=O)c1ccccc1`, the call was inactive.

As to `Cc1ccc(NC(=O)COC(=O)c2cc(Cl)ccc2[N+](=O)[O-])c(C)c1`, the result was inactive.

`C[C@H](O)C#Cc1ccc2c(c1)O[C@H](CN(C)C)[C@@H](C)CN([C@@H](C)CO)S2(=O)=O`: the result was inactive.

Take `O=C(CCC(=O)c1cccs1)NCc1cccnc1`: the result was inactive.

For the molecule `Cc1ccc(CS(=O)Cc2ccc(C(=O)NC3CCCC(C)C3C)o2)cc1` (stereo not given), the molecule was classed as inactive.

With `OC(CNC1CCCc2ccccc21)COc1c(Cl)cccc1Cl` (stereo not given), the call was inactive.

Take `COC(=O)C[C@H]1CC[C@@H]2[C@H](COc3ccc(NC(=O)Cc4cccs4)cc3C(=O)N2C)O1`: the result was inactive.

Turning to `C[C@H](CO)N1C[C@H](C)[C@@H](CN(C)Cc2ccccc2)Oc2ncc(-c3ccccc3)cc2C1=O`, the outcome was inactive.

Take `COc1ccc(C)cc1N(CC(=O)Nc1cccc(N(C)S(C)(=O)=O)c1)S(C)(=O)=O`: the molecule was called inactive.

On to `O=C(c1cccnc1)N1C[C@H]2[C@@H](c3ccccc31)[C@H](CO)N2CC1CCCC1`, for which the molecule was classed as inactive.

Regarding `CCCCNC(=O)Nc1nc2ccc(CC)cc2s1`, the outcome was inactive.

Take `COCC(=O)Nc1ccc2c(c1)C(=O)N(C)[C@@H]1CC[C@H](CC(=O)NCc3ccccc3Cl)O[C@H]1CO2`: the molecule was classed as inactive.

As for `C[C@@H]1CN([C@H](C)CO)C(=O)c2cc(-c3ccccc3)cnc2O[C@@H]1CN(C)C(=O)c1cccc(F)c1`, the molecule was classed as inactive.

Take `C=CCC[C@H](Cc1ccc(F)cc1)C(=O)OC[C@H](Cc1c[nH]c2ccccc12)NC(=O)[C@@H](CC=C)CC(=O)N[C@@H](CO)Cc1ccccc1`: the molecule was classed as inactive.

Consider `O=S(=O)(c1cccc(F)c1)N1CC[C@H]2[C@H](CO)Nc3ccc(-c4cccc(F)c4)cc3[C@H]21`, for which the molecule was classed as inactive.

As for `Cc1ccc(Nc2nnc(SCc3ccccc3)s2)cc1`, the outcome was inactive.

On to `COC(=O)c1cn(CC(=O)NCc2ccco2)c2ccccc12`, for which the molecule was called inactive.

Regarding `CC(C)NC(=O)N(C)C[C@H]1Oc2ccc(NC(=O)CCN3CCOCC3)cc2C(=O)N([C@H](C)CO)C[C@@H]1C`, the molecule was classed as inactive.

On to `C[C@H](CO)N1C[C@H](C)[C@@H](CN(C)Cc2ccc(-c3ccccc3)cc2)Oc2ccc(NC(=O)CCCN(C)C)cc2C1=O`, for which the molecule was called inactive.

For `CO[C@H]1CN(C)C(=O)c2cc(NC(C)=O)ccc2OC[C@@H](C)N(C(=O)CN2CCOCC2)C[C@H]1C`, the call was inactive.

For the molecule `C[C@@H]1CN([C@H](C)CO)C(=O)c2cccc(NC(=O)Nc3ccc(C(F)(F)F)cc3)c2O[C@H]1CN(C)C(=O)Nc1cccc2ccccc12`, the call was inactive.

In the case of `C[C@@H]1CN([C@@H](C)CO)C(=O)c2cc(-c3ccncc3)cnc2O[C@@H]1CN(C)C(=O)Cc1cccnc1`, the outcome was inactive.

`O=S(=O)(c1ccccc1F)N1CC[C@@H]2[C@H]1c1cc(-c3cccc(F)c3)ccc1N[C@@H]2CO`: the molecule was called inactive.

For `N#Cc1ccc(-c2ccc3c(c2)[C@@H]2[C@@H](CCN2S(=O)(=O)c2cccc(F)c2)[C@H](CO)N3)cc1`, the result was inactive.

Consider `O=C(CSc1nc2ncc(Cl)cc2[nH]1)c1c[nH]c2ccccc12`, for which the molecule was called inactive.

Turning to `CN(C)C(=O)c1ccc(-c2ccc3c(c2)[C@@H]2[C@@H](CCN2C(=O)c2ccc(F)cc2)[C@@H](CO)N3C)cc1`, the outcome was inactive.

Take `COc1cccc(-c2ccc3c(c2)[C@@H]2[C@@H](CCN2S(=O)(=O)c2cccc(OC)c2)[C@H](CO)N3)c1`: the outcome was inactive.

For the molecule `Cc1cc(C)n2ncc(C(=O)NCc3ccc(Cl)cc3)c2n1`, the molecule was called inactive.

Regarding `NC(=O)C1=C[C@H](c2coc3ccccc3c2=O)C[C@H](OCCCCO)O1`, the molecule was called inactive.

`Cc1cc(C)c(S(=O)(=O)Nn2cnnc2)c(C)c1`: the result was inactive.

As to `Cc1cccc(NC(=O)Nc2ccc(S(=O)(=O)Nc3onc(C)c3C)cc2)c1`, the molecule was called inactive.

Take `C[C@@H]1CN([C@@H](C)CO)C(=O)c2cc(NC(=O)C3CCCCC3)ccc2O[C@@H]1CN(C)Cc1ccc(-c2ccccc2)cc1`: the molecule was classed as inactive.

As for `CN(C)c1ccc(-c2ccnc3c2CC(C)(C(=O)NCC2CC2)O3)cc1` (stereo not given), the outcome was inactive.

For the molecule `C[C@H](O)C#Cc1ccc2c(c1)O[C@H](CN(C)C)[C@H](C)CN([C@@H](C)CO)S2(=O)=O`, the molecule was called inactive.

Regarding `Cc1cccc(NC(=O)c2ccc(C3SCC(=O)N3CCc3ccccc3)cc2)c1` (stereo not given), the result was inactive.

As for `CO[C@@H]1CN(C)C(=O)c2cc(NC(=O)Nc3ccc(Cl)c(Cl)c3)ccc2OC[C@H](C)NC[C@@H]1C`, the call was inactive.

For the molecule `CCN1CCN(C(c2ccccc2)c2nnnn2Cc2ccccc2)CC1` (stereo not given), the molecule was classed as inactive.

`C[C@H](CO)N1C[C@H](C)[C@H](CN(C)C(=O)c2cccc(F)c2)Oc2ncc(-c3ccccc3)cc2C1=O`: the outcome was inactive.

Consider `COc1cccc(CNC(=O)CCc2nnc3ccc(NCCCN4CCCC4=O)nn23)c1`, for which the result was inactive.

On to `COCC(=O)Nc1ccc2c(c1)C(=O)N(C)[C@@H]1CC[C@@H](CC(=O)NCc3ccccc3Cl)O[C@@H]1CO2`, for which the result was inactive.

As for `C[C@@H]1CN([C@@H](C)CO)C(=O)c2cc(-c3ccccc3)cnc2O[C@@H]1CN(C)C(=O)c1cccc(F)c1`, the molecule was classed as inactive.

As to `COC(=O)C[C@@H]1CC[C@H]2[C@H](COc3ccc(NC(=O)Cc4cccs4)cc3C(=O)N2C)O1`, the outcome was inactive.

Consider `COCC(=O)Nc1ccc2c(c1)C(=O)N(C)[C@H]1CC[C@H](CC(=O)NCc3ccccc3Cl)O[C@H]1CO2`, for which the molecule was called inactive.

In the case of `Cc1ccc(N(CC(=O)NCc2ccco2)S(=O)(=O)c2ccccc2)cc1`, the molecule was classed as inactive.

On to `CC(C)CNC(=O)c1coc(=O)c(Br)c1`, for which the molecule was called inactive.

Regarding `COC(=O)C[C@H]1CC[C@H]2[C@H](COc3ccc(NC(=O)Cc4cccs4)cc3C(=O)N2C)O1`, the outcome was inactive.

For the molecule `Cc1ccc([N+](=O)[O-])cc1NC(=O)CN(C(=O)c1ccccc1Cl)C1CCCCC1`, the molecule was classed as inactive.

`O=C(Nc1ccccc1F)N1C[C@H]2[C@@H](c3ccccc31)[C@H](CO)N2C(=O)C1CC1`: the molecule was classed as inactive.

As to `C[C@@H]1CN([C@H](C)CO)C(=O)c2cc(-c3ccccc3)cnc2O[C@H]1CN(C)Cc1ccccc1`, the outcome was inactive.

For the molecule `O=C(Nc1ccccc1F)N1C[C@@H]2[C@H](c3ccccc31)[C@H](CO)N2C(=O)C1CCOCC1`, the outcome was inactive.

Regarding `Nc1c(C(=O)NCc2ccco2)nnn1Cc1ccccc1`, the call was inactive.

With `C[C@H]1CN([C@@H](C)CO)C(=O)c2cc(-c3ccccc3)cnc2O[C@H]1CN(C)C(=O)c1cccc(F)c1`, the call was inactive.

On to `Fc1cnc(N2CCN(c3ccccc3)CC2)nc1N1CCN(c2ccccc2)CC1`, for which the molecule was called inactive.

As for `CO[C@H]1CN(C)C(=O)c2ccc(NC(=O)Nc3cc(Cl)cc(Cl)c3)cc2OC[C@H](C)NC[C@@H]1C`, the result was inactive.

Consider `COc1cccc(S(=O)(=O)N2CC[C@@H]3[C@H]2c2cc(-c4ccc(C#N)cc4)ccc2N[C@@H]3CO)c1`, for which the molecule was classed as inactive.

For `S=C(NCC1CCCO1)Nc1ccc(Cl)cc1Cl` (stereo not given), the result was inactive.

In the case of `COc1cccc(CN2CCN(C(=O)c3ccc(-c4ccccc4)cc3)CC2)c1OC`, the outcome was inactive.

As to `COc1ccccc1N(CC(=O)N(CC(C)C)CC(C)C)S(=O)(=O)c1cccs1`, the result was inactive.

Take `COc1ccccc1CNc1nc(NCc2cnc(C)cn2)c2sccc2n1`: the molecule was called inactive.

Regarding `Cc1ccccc1S(=O)(=O)N1CC[C@H]2[C@H](CO)Nc3ccc(-c4ccc(C#N)cc4)cc3[C@H]21`, the molecule was called inactive.

With `Cc1ccc(-c2nc3ncccc3o2)cc1NC(=O)c1ccco1`, the molecule was classed as inactive.

As to `Cc1ccc(S(=O)(=O)N2CC3(C)CN(S(=O)(=O)c4ccc(C)cc4)CC(C)(C2)C3=O)cc1`, the call was inactive.

Turning to `CCc1nc2c(OCCc3cccc(OC)c3)cccn2c1N(C)C(=O)c1ccc(C)cc1`, the result was inactive.

Turning to `C[C@H](CO)N1C[C@H](C)[C@H](CN(C)C(=O)Nc2cccc3ccccc23)Oc2c(NC(=O)Nc3ccc(C(F)(F)F)cc3)cccc2C1=O`, the call was inactive.

As for `CSc1ccccc1C(=O)C1CCCN(C(=O)CCc2cccnc2)C1` (stereo not given), the molecule was classed as inactive.

Regarding `COCC(=O)Nc1ccc2c(c1)C(=O)N(C)[C@H]1CC[C@@H](CC(=O)NCc3ccccc3Cl)O[C@H]1CO2`, the molecule was classed as inactive.

Regarding `CC(=O)Nc1cccc(-c2ccnc3c2CC(C)(C(=O)Nc2cccc(C(F)(F)F)c2)O3)c1` (stereo not given), the outcome was inactive.

Turning to `CCOc1ccccc1NC(=O)c1c(NC(=O)CCC(=O)O)sc2c1CCCCC2`, the molecule was called inactive.

Take `CCC(C)(C)NC(=O)C(OC(=O)c1ccco1)c1ccccc1OC` (stereo not given): the outcome was inactive.

For `CN1c2ccc(-c3ccccc3)cc2[C@H]2[C@H](CCN2C(=O)CN2CCOCC2)[C@@H]1CO`, the result was inactive.

Take `CCOC(=O)c1nnn(-c2ccc(OC)cc2)c1N`: the outcome was inactive.

As to `CO[C@H]1CN(C)C(=O)c2cc(NC(=O)Nc3ccc(Cl)c(Cl)c3)ccc2OC[C@H](C)NC[C@H]1C`, the outcome was inactive.

On to `C[C@H]1CN([C@@H](C)CO)C(=O)c2cc(-c3ccccc3)cnc2O[C@H]1CN(C)Cc1ccccc1`, for which the outcome was inactive.

`O=c1c2cc(N3CCOCC3)ccc2[nH]c(=S)n1Cc1ccc(Cl)cc1`: the outcome was inactive.
